Source: PubChem BioAssay AID1159580 (chemical genetic matrix, 2015)
Hit rate of the full screen: of about 5,500 compounds, about 2,000 (36%) were called active. Not shown: some 18% with an inconclusive outcome. No stated cut-off is given here; in the data, active means normalized growth mostly below about 0.91 (no sharp cut-off); inconclusive means no clear call, values can overlap the other calls; inactive means mostly above about 0.92. This is one part of the list.

Assay: chemical genetic growth profiling, strain panel (AID 1159580);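 further: tested at 20 µM; growth read once vehicle control cultures reached saturation at 30 °C; 1 = growth at the plate median or of vehicle wells; lower values mean less growth of the strain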
Settings: growth OD

Measured: normalized growth

CCOP(=S)(OCC)SCSCC
inactive: S. cerevisiae deletion strains, locus YAL013W, strain DEP1, active compounds read low 1 | S. cerevisiae deletion strains, locus YBR021W, strain FUR4, active compounds read low 0.979 | S. cerevisiae deletion strains, locus YBR229C, strain ROT2, active compounds read low 1 | S. cerevisiae deletion strains, locus YCL029C, strain bik1, active compounds read low 1 | S. cerevisiae deletion strains, locus YDL035C, strain GPR1, active compounds read low 0.986 | S. cerevisiae deletion strains, locus YDL074C, strain BRE1, active compounds read low 0.963 | S. cerevisiae deletion strains, locus YDL101C, strain DUN1, active compounds read low 1 | S. cerevisiae deletion strains, locus YDL134C, strain PPH21, active compounds read low 0.998 | S. cerevisiae deletion strains, locus YDL185W, strain tfp1, active compounds read low 1.01 | S. cerevisiae deletion strains, locus YDL192W, strain arf1, active compounds read low 1 | S. cerevisiae deletion strains, locus YDR101C, strain arx1, active compounds read low 0.993 | S. cerevisiae deletion strains, locus YDR150W, strain NUM1, active compounds read low 0.994 | S. cerevisiae deletion strains, locus YDR162C, strain NBP2, active compounds read low 0.969 | S. cerevisiae deletion strains, locus YDR318W, strain mcm21, active compounds read low 1.01 | S. cerevisiae deletion strains, locus YDR388W, active compounds read low 1 | S. cerevisiae deletion strains, locus YDR502C, strain sam2, active compounds read low 1 | S. cerevisiae deletion strains, locus YEL061C, strain CIN8, active compounds read low 1.01 | S. cerevisiae deletion strains, locus YER110C, active compounds read low 1 | S. cerevisiae deletion strains, locus YER155C, strain BEM2, active compounds read low 1 | S. cerevisiae deletion strains, locus YER167W, strain BCK2, active compounds read low 1 | S. cerevisiae deletion strains, locus YGL078C, strain dbp3, active compounds read low 1 | S. cerevisiae deletion strains, locus YGL086W, strain mad1, active compounds read low 0.998 | S. cerevisiae deletion strains, locus YGL248W, strain PDE1, active compounds read low 1 | S. cerevisiae deletion strains, locus YGR078C, strain PAC10, active compounds read low 0.99 | S. cerevisiae deletion strains, locus YGR135W, strain pre9, active compounds read low 1.01 | S. cerevisiae deletion strains, locus YGR229C, strain SMI1, active compounds read low 0.998 | S. cerevisiae deletion strains, locus YGR252W, strain gcn5, active compounds read low 0.993 | S. cerevisiae deletion strains, locus YHR030C, strain SLT2, active compounds read low 1 | S. cerevisiae deletion strains, locus YHR079C, strain IRE1 (second series), active compounds read low 1.01 | S. cerevisiae deletion strains, locus YHR094C, strain hxt1, active compounds read low 0.997 | S. cerevisiae deletion strains, locus YHR129C, strain ARP1, active compounds read low 1.01 | S. cerevisiae deletion strains, locus YHR200W, strain rpn10, active compounds read low 1.01 | S. cerevisiae deletion strains, locus YIL066C, strain RNR3, active compounds read low 1.01 | S. cerevisiae deletion strains, locus YIL073C, strain SPO22, active compounds read low 1.06 | S. cerevisiae deletion strains, locus YIL125W, strain kgd1, active compounds read low 1 | S. cerevisiae deletion strains, locus YIR030C, strain dcg1, active compounds read low 1.01 | S. cerevisiae deletion strains, locus YJL095W, strain BCK1, active compounds read low 0.993 | S. cerevisiae deletion strains, locus YJL134W, strain LCB3, active compounds read low 1 | S. cerevisiae deletion strains, locus YJL168C, strain set2, active compounds read low 1.01 | S. cerevisiae deletion strains, locus YJL187C, strain SWE1 (second series), active compounds read low 1.01 | S. cerevisiae deletion strains, locus YJR043C, strain POL32, active compounds read low 1.01 | S. cerevisiae deletion strains, locus YJR075W, strain HOC1, active compounds read low 1 | S. cerevisiae deletion strains, locus YKL009W, strain mrt4, active compounds read low 1.01 | S. cerevisiae deletion strains, locus YKL068W, active compounds read low 1.01 | S. cerevisiae deletion strains, locus YKL085W, strain MDH1 (second series), active compounds read low 1 | S. cerevisiae deletion strains, locus YKL085W, strain MDH1, active compounds read low 1 | S. cerevisiae deletion strains, locus YKL190W, strain CNB1, active compounds read low 1.01 | S. cerevisiae deletion strains, locus YKR001C, strain vps1, active compounds read low 0.998 | S. cerevisiae deletion strains, locus YLR039C, strain RIC1, active compounds read low 1.01 | S. cerevisiae deletion strains, locus YLR058C, strain SHM2, active compounds read low 1.01 | S. cerevisiae deletion strains, locus YLR102C, strain apc9, active compounds read low 1.02 | S. cerevisiae deletion strains, locus YLR262C, strain YPT6, active compounds read low 0.953 | S. cerevisiae deletion strains, locus YLR268W, strain sec22, active compounds read low 0.991 | S. cerevisiae deletion strains, locus YLR330W, strain CHS5, active compounds read low 0.999 | S. cerevisiae deletion strains, locus YLR342W, strain FKS1 (second series), active compounds read low 1.03 | S. cerevisiae deletion strains, locus YLR371W, strain rom2, active compounds read low 1.02 | S. cerevisiae deletion strains, locus YLR418C, strain cdc73, active compounds read low 0.943 | S. cerevisiae deletion strains, locus YML016C, strain PPZ1, active compounds read low 1 | S. cerevisiae deletion strains, locus YML032C, strain rad52, active compounds read low 1 | S. cerevisiae deletion strains, locus YML124C, strain tub3, active compounds read low 1.01 | S. cerevisiae deletion strains, locus YMR078C, strain ctf18, active compounds read low 1 | S. cerevisiae deletion strains, locus YMR223W, strain ubp8, active compounds read low 1.01 | S. cerevisiae deletion strains, locus YMR263W, strain SAP30, active compounds read low 0.952 | S. cerevisiae deletion strains, locus YMR307W, strain GAS1, active compounds read low 1.02 | S. cerevisiae deletion strains, locus YNL067W, strain RPL9B, active compounds read low 0.988 | S. cerevisiae deletion strains, locus YNL128W, strain TEP1, active compounds read low 1 | S. cerevisiae deletion strains, locus YNL153C, strain GIM3, active compounds read low 1 | S. cerevisiae deletion strains, locus YNL233W, strain BNI4, active compounds read low 1 | S. cerevisiae deletion strains, locus YNL250W, strain rad50, active compounds read low 1.01 | S. cerevisiae deletion strains, locus YNL271C, strain bni1, active compounds read low 1 | S. cerevisiae deletion strains, locus YNL298W, strain CLA4, active compounds read low 1.02 | S. cerevisiae deletion strains, locus YNL307C, strain MCK1, active compounds read low 1 | S. cerevisiae deletion strains, locus YNL322C, strain KRE1, active compounds read low 1.01 | S. cerevisiae deletion strains, locus YNR052C, strain pop2, active compounds read low 1.01 | S. cerevisiae deletion strains, locus YOL006C, strain TOP1, active compounds read low 0.985 | S. cerevisiae deletion strains, locus YOL012C, strain htz1 0.793 | S. cerevisiae deletion strains, locus YOL147C, strain pex11, active compounds read low 1 | S. cerevisiae deletion strains, locus YOR061W, strain CKA2, active compounds read low 0.994 | S. cerevisiae deletion strains, locus YOR069W, strain VPS5, active compounds read low 1 | S. cerevisiae deletion strains, locus YOR136W, strain idh2, active compounds read low 1 | S. cerevisiae deletion strains, locus YOR144C, strain elg1, active compounds read low 0.996 | S. cerevisiae deletion strains, locus YOR184W, strain ser1, active compounds read low 1.01 | S. cerevisiae deletion strains, locus YOR316C, strain cot1, active compounds read low 1 | S. cerevisiae deletion strains, locus YPL055C, strain LGE1, active compounds read low 0.974 | S. cerevisiae deletion strains, locus YPL241C, strain CIN2, active compounds read low 0.998 | S. cerevisiae deletion strains, locus YPR119W, strain clb2, active compounds read low 0.997 | S. cerevisiae deletion strains, locus YPR141C, strain kar3, active compounds read low 1.01 | S. cerevisiae deletion strains, locus YPR163C, strain tif3, active compounds read low 1.01 | S. cerevisiae deletion strains, locus YPR167C, strain met16, active compounds read low 1.01 | S. cerevisiae deletion strains, strain wtn01, active compounds read low 1.01 | S. cerevisiae strains, strain wild type, active compounds read low 1.01
